According to PubChem BioAssay AID1159580 (chemical genetic matrix, 2015):
Hit rate of the full screen: of about 5,500 compounds, about 2,000 (36%) were called active. Inconclusive results (about 18%) are left out. Cut-off read from the data, not from the text of the source: active = normalized growth mostly below about 0.91 (no sharp cut-off); inconclusive = no clear call, values can overlap the other calls; inactive = mostly above about 0.92. The list shows a part of the results.

Experiment: chemical genetic growth profiling, strain panel (AID 1159580);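 note: tested at 20 µM; growth read once vehicle control cultures reached saturation at 30 °C; 1 = growth at the plate median or of vehicle wells; lower values mean less growth of the strain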
Conditions: S. cerevisiae deletion strains, growth OD

Measured: normalized growth

COc1ccc(/C=C/C(=O)Nc2ccccc2C(=O)O)cc1OC
inactive: locus YAL013W, strain DEP1, hits give low values 1.03 | locus YAL040C, strain CLN3, hits give low values 0.97 | locus YCL061C, strain MRC1 (second series), hits give low values 0.99 | locus YDR150W, strain NUM1, hits give low values 0.994 | locus YDR363W, strain ESC2, hits give low values 1.01 | locus YER002W, strain NOP16, hits give low values 0.985 | locus YMR263W, strain SAP30, hits give low values 0.996 | locus YMR307W, strain GAS1, hits give low values 1.01 | locus YNL175C, strain NOP13, hits give low values 0.979 | locus YNL197C, strain WHI3, hits give low values 0.964 | locus YNL224C, strain SQS1, hits give low values 0.999 | locus YNL322C, strain KRE1, hits give low values 1.02 | locus YOR083W, strain WHI5 (second series), hits give low values 0.964 | locus YPL055C, strain LGE1, hits give low values 1.05 | locus YPL241C, strain CIN2, hits give low values 0.991
